Inconclusive results are not listed. Activity calls are given as the source filed them. How the source made its calls: active means hit-call score of the fitted dose curve at least 0.9, where 1 is the maximum; inconclusive means response in the unintended direction; inactive means score below 0.9.
Key:
[1] = TOX21_p53_BLA_p2_viability: Viability Assessment in the Tox21 HCT-116 p53 Agonism Beta-lactamase Assay, Phase 2 (AID 2283591);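 further: compound exposure lasted 16 h at 37 °C; actives lower the ATP signal meaning cytotoxicity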
How it was run: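 Cytotoxicity readout: CellTiter-Glo ATP luminescence, 30 min at room temperature, after the beta-lactamase read. Cells were HCT116 exposed 16 h at 37C to compounds pin-transferred at 217-fold dilution from DMSO stocks.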

[2] = target: Cellular tumor antigen p53 (Homo sapiens) (UniProt P04637); assay: TOX21_p53_BLA_p2_ratio: Tox21 HCT-116 p53 Agonism Beta-lactamase Assay, Ratio, Phase 2 (AID 2283592)
Chain of Cellular tumor antigen p53 (Homo sapiens) (P04637 whole entry, looked up): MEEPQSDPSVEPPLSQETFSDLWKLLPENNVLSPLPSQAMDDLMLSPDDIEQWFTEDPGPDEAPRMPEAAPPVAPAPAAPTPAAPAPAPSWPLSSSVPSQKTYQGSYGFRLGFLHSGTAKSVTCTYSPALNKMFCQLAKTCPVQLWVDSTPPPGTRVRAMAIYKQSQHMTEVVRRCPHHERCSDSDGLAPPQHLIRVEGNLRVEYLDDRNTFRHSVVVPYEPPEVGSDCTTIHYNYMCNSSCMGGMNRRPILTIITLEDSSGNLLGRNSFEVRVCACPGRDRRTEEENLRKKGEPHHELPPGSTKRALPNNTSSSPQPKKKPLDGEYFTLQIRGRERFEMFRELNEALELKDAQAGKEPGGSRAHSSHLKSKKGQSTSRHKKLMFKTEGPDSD
How it was run: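 HCT-116 cells with p53-responsive beta-lactamase reporter, 4000 cells/well, preincubated 5 h, then compound in DMSO (217-fold dilution) for 16 h at 37C. CCF4-AM substrate 2 h at room temperature; 460/530 nm emission ratio fitted upward versus DMSO.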

[3] = TOX21_p53_BLA_p3_viability: Viability Assessment in the Tox21 HCT-116 p53 Agonism Beta-lactamase Assay, Phase 3 (AID 2283593);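 further: cells exposed to compound for 16 h before reading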
How it was run: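 Cellular ATP was quantified by CellTiter-Glo luminescence, read after 30 min at room temperature. Beforehand, HCT116 cells (4000/well) received compound 5 h post-seeding, 217-fold diluted from DMSO, then incubated 16 h at 37C.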

[4] = target: Cellular tumor antigen p53 (Homo sapiens) (UniProt P04637); assay: TOX21_p53_BLA_p3_ratio: Tox21 HCT-116 p53 Agonism Beta-lactamase Assay, Ratio, Phase 3 (AID 2283596)
How it was run: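 HCT116 p53-bla cells (4000/well) given compound in DMSO (217-fold dilution) after 5 h, incubated 16 h at 37C. CCF4-AM substrate 2 h at room temperature; 460/530 nm emission ratio, gain fitted against DMSO.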

[5] = TOX21_p53_BLA_p4_viability: Viability Assessment in the Tox21 HCT-116 p53 Agonism Beta-lactamase Assay, Phase 4 (AID 2283597);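 further: hits lower the luminescence signal meaning cytotoxicity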
How it was run: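 HCT-116 p53-bla cells, 4000/well, dosed after 5 h attachment and incubated 16 h at 37 °C, 5% CO2. Viability from CellTiter-Glo ATP luminescence after 30 min at room temperature, taken after the beta-lactamase read; loss of signal indicates cytotoxicity.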

[6] = target: Cellular tumor antigen p53 (Homo sapiens) (UniProt P04637); assay: TOX21_p53_BLA_p5_ratio: Tox21 HCT-116 p53 Agonism Beta-lactamase Assay, Ratio, Phase 5 (AID 2283599)
How it was run: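 Beta-lactamase reporter ratio (blue 460 nm over green 530 nm, 405 nm excitation) after 2 h CCF4-AM loading, in HCT-116 cells exposed 16 h at 37 C to compounds pinned at 217-fold dilution. Increases relative to DMSO baseline scored.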

[7] = TOX21_p53_BLA_p5_viability: Viability Assessment in the Tox21 HCT-116 p53 Agonism Beta-lactamase Assay, Phase 5 (AID 2283600)
How it was run: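 HCT-116 p53 beta-lactamase reporter cells, 4000/well, were exposed to compound (pin transfer, 217-fold dilution) for 16 hours at 37C. Cellular ATP was read by CellTiter-Glo luminescence after 30 min at room temperature.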

[8] = target: Cellular tumor antigen p53 (Homo sapiens) (UniProt P04637); assay: TOX21_p53_BLA_p4_ratio: Tox21 HCT-116 p53 Agonism Beta-lactamase Assay, Ratio, Phase 4 (AID 2283601)
How it was run: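 Signal is the blue/green (460nm/530nm) ratio of cleaved versus uncleaved CCF4-AM substrate, read after 2 h substrate loading. Cells were HCT116 carrying the p53-responsive beta-lactamase reporter, dosed 16 h at 37C, 5% CO2; CellTiter-Glo measured in parallel.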

## CCO[Si](CCCCl)(OCC)OCC
[1]
  outcome: inactive
[2]
  AC50: 87.7 µM (active)
[3]
  outcome: inactive
[4]
  AC50: 86.2 µM (active)
[5]
  outcome: inactive
[6]
  outcome: inactive
[7]
  outcome: inactive
[8]
  outcome: inactive

## COc1ccccc1N1CCN(CC(O)COc2cccc3ccccc23)CC1 (stereo not drawn)
[1]
  outcome: inactive
[2]
  outcome: inactive
[3]
  outcome: inactive
[4]
  outcome: inactive
[5]
  AC50: 23 µM (active)
[6]
  outcome: inactive
[7]
  outcome: inactive
[8]
  outcome: inactive

## CCOC(=O)Oc1c(OC)cc(C(=O)O[C@@H]2C[C@@H]3CN4CCc5c([nH]c6cc(OC)ccc56)[C@H]4C[C@@H]3[C@H](C(=O)OC)[C@H]2OC)cc1OC
[1]
  outcome: inactive
[2]
  outcome: inactive
[3]
  outcome: inactive
[4]
  outcome: inactive
[5]
  outcome: inactive
[6]
  outcome: inactive
[7]
  outcome: inactive
[8]
  outcome: inactive

## CCCOc1ccccc1-c1nc2n[nH]nc2c(=O)[nH]1
[1]
  outcome: inactive
[2]
  outcome: inactive
[3]
  outcome: inactive
[4]
  outcome: inactive
[5]
  outcome: inactive
[6]
  outcome: inactive
[7]
  outcome: inactive
[8]
  outcome: inactive

## Cc1cc(CC(=O)O)n(C)c1C(=O)c1ccc(Cl)cc1
[1]
  outcome: inactive
[2]
  outcome: inactive
[3]
  outcome: inactive
[4]
  outcome: inactive
[5]
  outcome: inactive
[6]
  outcome: inactive
[7]
  outcome: inactive
[8]
  outcome: inactive

## CC(C)c1nc(N(C)S(C)(=O)=O)nc(-c2ccc(F)cc2)c1/C=C/C(O)CC(O)CC(=O)O (stereo not drawn)
[1]
  outcome: inactive
[2]
  outcome: inactive
[3]
  outcome: inactive
[4]
  outcome: inactive
[5]
  outcome: inactive
[6]
  outcome: inactive
[7]
  outcome: inactive
[8]
  outcome: inactive

## CN1[C@@H]2CC[C@H]1CC(OC(=O)C(O)c1ccccc1)C2 (stereo partly drawn)
[1]
  outcome: inactive
[2]
  outcome: inactive
[3]
  outcome: inactive
[4]
  outcome: inactive
[5]
  outcome: inactive
[6]
  outcome: inactive
[7]
  outcome: inactive
[8]
  outcome: inactive

## COc1ccc(C(=O)CC(=O)c2ccc(C(C)(C)C)cc2)cc1
[1]
  outcome: inactive
[2]
  AC50: 18.5 µM (active)
[3]
  outcome: inactive
[4]
  outcome: inactive
[5]
  outcome: inactive
[6]
  outcome: inactive
[7]
  outcome: inactive
[8]
  outcome: inactive

## Cc1ccc2nc(N)[nH]c(=O)c2c1Sc1ccncc1
[1]
  outcome: inactive
[2]
  AC50: 2.17 µM (active)
[3]
  AC50: 3.66 µM (active)
[4]
  AC50: 3.22 µM (active)
[5]
  outcome: inactive
[6]
  outcome: inactive
[7]
  outcome: inactive
[8]
  outcome: inactive

## CCCCCCCCC1CO1 (stereo not drawn)
[1]
  outcome: inactive
[2]
  outcome: inactive
[3]
  outcome: inactive
[4]
  outcome: inactive
[5]
  outcome: inactive
[6]
  outcome: inactive
[7]
  outcome: inactive
[8]
  outcome: inactive

## COc1cc([C@@H]2c3cc4c(cc3C(O[C@@H]3O[C@@H]5COC(c6cccs6)O[C@H]5[C@H](O)[C@H]3O)C3COC(=O)[C@@H]32)OCO4)cc(OC)c1O (stereo partly drawn)
[1]
  outcome: inactive
[2]
  AC50: 0.717 µM (active)
[3]
  outcome: inactive
[4]
  AC50: 0.939 µM (active)
[5]
  outcome: inactive
[6]
  AC50: 0.886 µM (active)
[7]
  outcome: inactive
[8]
  AC50: 0.841 µM (active)

## CC(=C(CCO)SSC(CCO)=C(C)N(C=O)Cc1cnc(C)nc1N)N(C=O)Cc1cnc(C)nc1N
[1]
  outcome: inactive
[2]
  outcome: inactive
[3]
  outcome: inactive
[4]
  outcome: inactive
[5]
  outcome: inactive
[6]
  outcome: inactive
[7]
  outcome: inactive
[8]
  outcome: inactive

## O=S(=O)(O)c1ccc(O)cc1
[1]
  outcome: inactive
[2]
  outcome: inactive
[3]
  outcome: inactive
[4]
  outcome: inactive
[5]
  outcome: inactive
[6]
  outcome: inactive
[7]
  outcome: inactive
[8]
  outcome: inactive

## CCOc1cc([N+](=O)[O-])c(OCC)cc1N1CCOCC1
[1]
  outcome: inactive
[2]
  outcome: inactive
[3]
  outcome: inactive
[4]
  outcome: inactive
[5]
  outcome: inactive
[6]
  outcome: inactive
[7]
  outcome: inactive
[8]
  outcome: inactive

## O=C(O)c1c(Cl)c(Cl)c(Cl)c(Cl)c1-c1c2cc(I)c(=O)c(I)c-2oc2c(I)c(O)c(I)cc12
[1]
  AC50: 37.2 µM (active)
[2]
  outcome: inactive
[3]
  AC50: 13.6 µM (active)
[4]
  outcome: inactive
[5]
  AC50: 44.1 µM (active)
[6]
  outcome: inactive
[7]
  outcome: inactive
[8]
  AC50: 43.1 µM (active)

## CCn1cc(C(=O)O)c(=O)c2cc(F)c(N3CCNC(C)C3)c(F)c21 (stereo not drawn)
[1]
  outcome: inactive
[2]
  outcome: inactive
[3]
  outcome: inactive
[4]
  outcome: inactive
[5]
  outcome: inactive
[6]
  outcome: inactive
[7]
  outcome: inactive
[8]
  outcome: inactive

## O=C(O)c1ccc(Cl)c(Cl)c1
[1]
  outcome: inactive
[2]
  outcome: inactive
[3]
  outcome: inactive
[4]
  outcome: inactive
[5]
  outcome: inactive
[6]
  outcome: inactive
[7]
  outcome: inactive
[8]
  outcome: inactive

## CN(C)CCCN1c2ccccc2Sc2ccc(C(F)(F)F)cc21
[1]
  outcome: inactive
[2]
  outcome: inactive
[3]
  outcome: inactive
[4]
  AC50: 11.1 µM (active)
[5]
  AC50: 36.2 µM (active)
[6]
  outcome: inactive
[7]
  outcome: inactive
[8]
  AC50: 10.1 µM (active)

## C=C(Nc1ccc(OCC)cc1)Nc1ccc(OCC)cc1
[1]
  outcome: inactive
[2]
  outcome: inactive
[3]
  outcome: inactive
[4]
  outcome: inactive
[5]
  outcome: inactive
[6]
  outcome: inactive
[7]
  outcome: inactive
[8]
  outcome: inactive

## CC[C@H](C)[C@H]1O[C@]2(CC[C@@H]1C)C[C@@H]1C[C@@H](C/C=C(\C)[C@@H](O[C@H]3C[C@H](OC)[C@@H](O[C@H]4C[C@H](OC)[C@@H](O)[C@H](C)O4)[C@H](C)O3)[C@@H](C)/C=C/C=C3\CO[C@@H]4[C@H](O)C(C)=C[C@@H](C(=O)O1)[C@]34O)O2
[1]
  AC50: 5.51 µM (active)
[2]
  AC50: 17.6 µM (active)
[3]
  AC50: 6.87 µM (active)
[4]
  AC50: 14.5 µM (active)
[5]
  AC50: 6.4 µM (active)
[6]
  AC50: 8.8 µM (active)
[7]
  AC50: 7.23 µM (active)
[8]
  AC50: 9.63 µM (active)

## O[C@@H](c1cc(C(F)(F)F)nc2c(C(F)(F)F)cccc12)[C@H]1CCCCN1
[1]
  AC50: 32.7 µM (active)
[2]
  AC50: 28.9 µM (active)
[3]
  AC50: 34 µM (active)
[4]
  AC50: 43.6 µM (active)
[5]
  AC50: 24.6 µM (active)
[6]
  AC50: 42.9 µM (active)
[7]
  AC50: 22 µM (active)
[8]
  AC50: 39.6 µM (active)
